Shown are actives, neighbours in structure and some others; about 1.3% of the full set was active somewhere.
LYPLA2 inh: LYPLA2 inhibitors, primary screen, counter-screen for PME1 inhibitor project, biochemical, fluorescence polarization, FP-Rh probe ABPP; inhibition, % at 5.9 µM; recombinant LYPLA2; 320,000 compounds, 0.38% hits; Acyl-protein thioesterase 2 (Homo sapiens), O95372; AID 2177, 2009;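 active means inhibition above the screen-wide mean plus 3 SD, limit set per campaign, cut at about 26% in these data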;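 further: 0% = LYPLA2 with DMSO and 100% = wells lacking LYPLA2 enzyme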
Target sequence (O95372 whole entry, looked up): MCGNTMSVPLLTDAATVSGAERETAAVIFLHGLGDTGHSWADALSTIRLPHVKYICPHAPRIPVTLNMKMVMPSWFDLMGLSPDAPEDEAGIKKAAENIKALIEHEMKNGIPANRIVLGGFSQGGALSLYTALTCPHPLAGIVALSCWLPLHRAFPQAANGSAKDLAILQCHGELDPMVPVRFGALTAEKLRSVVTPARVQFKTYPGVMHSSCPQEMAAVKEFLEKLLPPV
PREPL inhibitor: PREPL enzyme inhibitors, primary screen, biochemical, fluorescence polarization; recombinant PREPL, fluorescence polarization activity-based probe; inhibition, % at 5.96 µM; 320,000 compounds, 0.68% hits; AID 2751, 2010; in the data active means inhibition above about 43%;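 further: 0% = enzyme with DMSO and 100% = wells lacking enzyme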
PME-1 inh: PME-1 inhibitors via competitive probe labeling, primary screen, biochemical, fluorescence polarization, FP-Rh probe, HTS; Protein phosphatase methylesterase 1 (Homo sapiens), Q9Y570; recombinant PME-1; inhibition, % at 5.9 µM; 320,000 compounds, 0.53% hits; AID 2130, 2009;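 active means inhibition above the campaign mean of all compounds plus 3 SD, cut at about 26% in these data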;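 further: competitive labeling of PME-1 active site by serine hydrolase directed probe; 0% = PME-1 with DMSO and 100% = wells lacking PME-1 enzyme; inhibitors block probe labeling so polarization falls and inhibition rises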
LYPLA1 counter: LYPLA1 inhibitors, primary screen, counter-screen for PME1 inhibitor project, biochemical, fluorescence polarization, FP-Rh probe ABPP; recombinant LYPLA1; Acyl-protein thioesterase 1 (Homo sapiens), O75608; inhibition, % at 5.9 µM; 320,000 compounds, 0.16% hits;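 active means inhibition above the mean of all tested compounds plus 3 SD, set per campaign, cut at about 14% in these data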;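 further: inhibitors block serine hydrolase probe labeling of LYPLA1 so polarization falls; 0% = enzyme with DMSO and 100% = wells lacking LYPLA1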
Target sequence (O75608 whole entry, looked up): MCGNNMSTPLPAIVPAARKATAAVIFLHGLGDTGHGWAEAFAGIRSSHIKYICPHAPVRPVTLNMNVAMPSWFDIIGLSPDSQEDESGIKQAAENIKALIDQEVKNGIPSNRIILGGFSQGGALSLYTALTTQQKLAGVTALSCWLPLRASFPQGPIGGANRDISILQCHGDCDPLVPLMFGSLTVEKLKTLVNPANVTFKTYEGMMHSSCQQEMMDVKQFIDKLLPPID
Fam108B inh: mouse Fam108B serine hydrolase inhibitors, primary screen, counter-screen for RBBP9 inhibitor project, biochemical, fluorescence polarization. recombinant Fam108B, FP-Rh probe fluorescence polarization. inhibition, % at 9.51 µM. 300,000 compounds, 0.33% hits;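 active means inhibition above the screen mean inhibition plus 3 SD, computed separately per campaign, cut at about 18% in these data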;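 further: inhibitors lower polarization as less probe binds the enzyme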
Fam108b confirm: mouse Fam108b serine hydrolase inhibitors, confirmation, counter-screen for RBBP9 inhibitor project, biochemical, fluorescence polarization, triplicate. shares compounds with Fam108B inh. recombinant Fam108b, FP-Rh probe fluorescence polarization. inhibition, % at 9.51 µM. 930 compounds, 44% hits. AID 1978, 2009;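 active means inhibition above a limit from the primary screen, the mean over all compounds plus 3 SD, cut at about 19% in these data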;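 further: 0% = median of active Fam108b wells and 100% = catalytically dead S170A mutant; inhibitors free the probe so polarization falls as inhibition rises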
Fam108b ABPP HTS: inhibition of mouse Fam108b by HTS hits, late-stage follow-up, biochemical, gel-based ABPP, soluble recombinant form. fluorophosphonate probe. shares compounds with Fam108B inh. 260 compounds, 44% hits. inhibition, % at 20 µM; in the data active means inhibition above about 40%
LYPLA1 conf: LYPLA1 inhibitors, retest, confirmation, counter-screen for PME1 inhibitor project, biochemical, fluorescence polarization, FP-Rh probe ABPP. shares compounds with LYPLA1 counter. 480 compounds, 69% hits. recombinant LYPLA1. inhibition, % at 5.9 µM. AID 2233, 2010;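 active means mean inhibition across replicates above the hit cutoff set in the primary screen, cut at about 15% in these data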;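 further: loss of FP-Rh probe labeling of LYPLA1 seen as lower polarization; 0% = LYPLA1 with DMSO and 100% = wells lacking LYPLA1 enzyme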
LYPLA2 confirm: LYPLA2 inhibitors, retest, confirmation, counter-screen for PME1 inhibitor project, biochemical, fluorescence polarization, FP-Rh probe ABPP; shares compounds with LYPLA2 inh; recombinant LYPLA2; inhibition, % at 5.9 µM; 1,100 compounds, 72% hits;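 active means mean inhibition across replicates above the hit cutoff set in the primary screen, cut at about 26% in these data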;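 further: blocked labeling of the enzyme by serine hydrolase FP-Rh probe lowers polarization; 0% = enzyme with DMSO and 100% = wells lacking LYPLA2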
Active calls of the source: *.

For O=C(O)c1ccc(Cl)c(NC(=S)NC(=O)c2cccc(COc3ccccc3)c2)c1 the results were LYPLA2 inh 9.8, PREPL inhibitor -2.7, PME-1 inh -5.1, LYPLA1 counter -8.9 and Fam108B inh -16.0.
For Nc1nn2cc(-c3ccc(Br)cc3)nc2c2ccccc12 the results were LYPLA2 inh -0.8, PREPL inhibitor 32.3, PME-1 inh -0.8, LYPLA1 counter -8.5, Fam108B inh 26.9* and Fam108b confirm 3.4.
Screening Cc1cc(C)c(S(=O)(=O)/N=C2/C=C(Sc3ncn[nH]3)C(=O)c3ccccc32)cc1C returned LYPLA2 inh 35.9*, PREPL inhibitor 14.8, PME-1 inh 30.9*, LYPLA1 counter 1.8, Fam108B inh 51.8*, Fam108b confirm 28.1* and LYPLA2 confirm 33.3*.
Screening CCOC(=O)N1CCN(CC(O)COc2ccc(C)c(C)c2)CC1 (configuration not stated) returned LYPLA2 inh -0.7, PREPL inhibitor -3.5, PME-1 inh 1.5, LYPLA1 counter 0.0 and Fam108B inh 4.5.
Screening CCN(c1ccccc1)S(=O)(=O)c1ccc(NC(=O)c2nc(S(C)(=O)=O)ncc2Cl)cc1 returned LYPLA2 inh -4.6, PREPL inhibitor -5.0, PME-1 inh 17.0, LYPLA1 counter -12.0, Fam108B inh 38.1*, Fam108b confirm 37.1* and Fam108b ABPP HTS 80.0*.
`Cc1cccc(/N=C/c2nc(-c3ccccc3Br)oc2O)n1` gave LYPLA2 inh 19.6, PREPL inhibitor 7.0, PME-1 inh 4.5, LYPLA1 counter 3.0, Fam108B inh 27.1* and Fam108b confirm 36.9*.
For O=C(Cn1cnc2ccccc2c1=O)c1ccccc1 the results were LYPLA2 inh 7.9, PREPL inhibitor -3.4, PME-1 inh 6.4, LYPLA1 counter 1.2 and Fam108B inh -4.1.
Nc1ccc(O)c2c1C(=O)c1ccccc1C2=O was read as LYPLA2 inh 61.6*, PREPL inhibitor 51.1*, PME-1 inh 56.3*, LYPLA1 counter 50.0*, Fam108B inh 53.0*, Fam108b confirm 49.5*, Fam108b ABPP HTS 0.0, LYPLA1 conf 36.4* and LYPLA2 confirm 58.8*.
Screening O=S(=O)(O)c1cc(O)c2c(O)c(N=Nc3cc(Cl)ccc3O)c(S(=O)(=O)O)cc2c1 returned LYPLA2 inh -35.8, PREPL inhibitor 39.8, PME-1 inh 5.8, LYPLA1 counter -15.8, Fam108B inh 23.6* and Fam108b confirm -23.3.
For Cc1ccc(-c2nc(Nc3ccc(O)cc3)c3ccccc3n2)cc1 the results were LYPLA2 inh 9.1, PREPL inhibitor 18.2, PME-1 inh 41.3*, LYPLA1 counter -5.5, Fam108B inh 34.9* and Fam108b confirm 3.1.
For Cc1[nH]c2ccccc2c1/C=N/NS(=O)(=O)c1ccccc1 the results were LYPLA2 inh -9.1, PREPL inhibitor 22.1, PME-1 inh 5.4, LYPLA1 counter -6.5 and Fam108B inh 3.3.

Screens (PubChem BioAssay)
